Measured values taken from PubChem BioAssay AID1159580 (chemical genetic matrix, 2015).
Where “and” joins values, the source holds several entries; their conditions need not be identical. Equal entries are not always repeated. The whole screen tested about 5,500 compounds, of which about 2,000 (36%) were called active. Roughly 18% stayed inconclusive and do not appear here. Cut-off read from the data, not from the text of the source: active = normalized growth mostly below about 0.91 (no sharp cut-off); inconclusive = no clear call, values can overlap the other calls; inactive = mostly above about 0.92. Some of the results follow.

Assay: chemical genetic growth profiling, strain panel (AID 1159580);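 note: tested at 20 µM; growth read once vehicle control cultures reached saturation at 30 °C; 1 = growth at the plate median or of vehicle wells; lower values mean less growth of the strain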
Settings: growth OD

Measured: normalized growth

NC(N)=NC(N)=Nc1ccccc1
inactive: S. cerevisiae deletion strains, locus YJR066W, strain TOR1, hits give low values 0.931 | S. cerevisiae deletion strains, locus YKL009W, strain mrt4, hits give low values 0.998 | S. cerevisiae deletion strains, locus YKL068W, hits give low values 0.996 | S. cerevisiae deletion strains, locus YKL085W, strain MDH1 (second series), hits give low values 1 | S. cerevisiae deletion strains, locus YKL085W, strain MDH1, hits give low values 1 | S. cerevisiae deletion strains, locus YKL160W, strain elf1, hits give low values 0.991 | S. cerevisiae deletion strains, locus YKL190W, strain CNB1, hits give low values 1 | S. cerevisiae deletion strains, locus YKR001C, strain vps1, hits give low values 0.994 | S. cerevisiae deletion strains, locus YKR026C, strain gcn3, hits give low values 1 | S. cerevisiae deletion strains, locus YKR091W, strain srl3, hits give low values 0.994 | S. cerevisiae deletion strains, locus YLL001W, strain dnm1, hits give low values 0.982 | S. cerevisiae deletion strains, locus YLL026W, hits give low values 1 | S. cerevisiae deletion strains, locus YLL041C, strain sdh2, hits give low values 1 | S. cerevisiae deletion strains, locus YLR027C, strain aat2, hits give low values 1 | S. cerevisiae deletion strains, locus YLR039C, strain RIC1, hits give low values 1.05 | S. cerevisiae deletion strains, locus YLR058C, strain SHM2, hits give low values 1.02 | S. cerevisiae deletion strains, locus YLR102C, strain apc9, hits give low values 0.994 | S. cerevisiae deletion strains, locus YLR113W, strain HOG1, hits give low values 0.988 | S. cerevisiae deletion strains, locus YLR221C, strain rsa3, hits give low values 1 | S. cerevisiae deletion strains, locus YLR258W, strain gsy2, hits give low values 0.988 | S. cerevisiae deletion strains, locus YLR262C, strain YPT6 (second series), hits give low values 0.985 | S. cerevisiae deletion strains, locus YLR262C, strain YPT6, hits give low values 1.05 | S. cerevisiae deletion strains, locus YLR268W, strain sec22, hits give low values 0.997 | S. cerevisiae deletion strains, locus YLR320W, strain mms22, hits give low values 0.993 | S. cerevisiae deletion strains, locus YLR330W, strain CHS5, hits give low values 1.01 | S. cerevisiae deletion strains, locus YLR342W, strain FKS1 (second series), hits give low values 1.02 | S. cerevisiae deletion strains, locus YLR342W, strain FKS1, hits give low values 1 | S. cerevisiae deletion strains, locus YLR357W, strain rsc2, hits give low values 0.998 | S. cerevisiae deletion strains, locus YLR370C, strain arc18, hits give low values 1.01 | S. cerevisiae deletion strains, locus YLR371W, strain rom2, hits give low values 0.986 | S. cerevisiae deletion strains, locus YLR384C, strain iki3, hits give low values 0.999 | S. cerevisiae deletion strains, locus YLR418C, strain cdc73, hits give low values 0.951 | S. cerevisiae deletion strains, locus YML016C, strain PPZ1, hits give low values 1.02 | S. cerevisiae deletion strains, locus YML032C, strain rad52, hits give low values 0.991 | S. cerevisiae deletion strains, locus YML120C, strain ndi1, hits give low values 0.995 | S. cerevisiae deletion strains, locus YML124C, strain tub3, hits give low values 0.991 | S. cerevisiae deletion strains, locus YMR058W, strain fet3, hits give low values 1 | S. cerevisiae deletion strains, locus YMR078C, strain ctf18, hits give low values 0.998 | S. cerevisiae deletion strains, locus YMR125W, strain sto1, hits give low values 0.982 | S. cerevisiae deletion strains, locus YMR129W, hits give low values 0.996 | S. cerevisiae deletion strains, locus YMR205C, strain PFK2, hits give low values 1.01 | S. cerevisiae deletion strains, locus YMR223W, strain ubp8, hits give low values 0.99 | S. cerevisiae deletion strains, locus YMR231W, strain pep5, hits give low values 0.994 | S. cerevisiae deletion strains, locus YMR263W, strain SAP30, hits give low values 0.993 | S. cerevisiae deletion strains, locus YMR307W, strain GAS1, hits give low values 1.04 and 0.978 | S. cerevisiae deletion strains, locus YNL067W, strain RPL9B, hits give low values 1.03 | S. cerevisiae deletion strains, locus YNL071W, strain lat1, hits give low values 1.01 | S. cerevisiae deletion strains, locus YNL128W, strain TEP1, hits give low values 1.01 and 1.02 | S. cerevisiae deletion strains, locus YNL175C, strain NOP13, hits give low values 1.02 | S. cerevisiae deletion strains, locus YNL183C, strain NPR1, hits give low values 0.923 | S. cerevisiae deletion strains, locus YNL197C, strain WHI3, hits give low values 1.02 | S. cerevisiae deletion strains, locus YNL209W, strain ssb2, hits give low values 1 | S. cerevisiae deletion strains, locus YNL224C, strain SQS1, hits give low values 0.998 | S. cerevisiae deletion strains, locus YNL233W, strain BNI4, hits give low values 1.02 | S. cerevisiae deletion strains, locus YNL248C, strain rpa49, hits give low values 0.998 | S. cerevisiae deletion strains, locus YNL250W, strain rad50, hits give low values 0.992 | S. cerevisiae deletion strains, locus YNL271C, strain bni1, hits give low values 0.994 | S. cerevisiae deletion strains, locus YNL298W, strain CLA4, hits give low values 0.993 | S. cerevisiae deletion strains, locus YNL307C, strain MCK1, hits give low values 1 | S. cerevisiae deletion strains, locus YNL322C, strain KRE1 (second series), hits give low values 1 | S. cerevisiae deletion strains, locus YNL322C, strain KRE1, hits give low values 1 | S. cerevisiae deletion strains, locus YNR049C, strain mso1, hits give low values 1.01 | S. cerevisiae deletion strains, locus YNR052C, strain pop2, hits give low values 0.991 | S. cerevisiae deletion strains, locus YOL006C, strain TOP1, hits give low values 1.03 | S. cerevisiae deletion strains, locus YOL012C, strain htz1 1.06 | S. cerevisiae deletion strains, locus YOL147C, strain pex11, hits give low values 0.991 | S. cerevisiae deletion strains, locus YOR001W, strain rrp6, hits give low values 0.989 | S. cerevisiae deletion strains, locus YOR061W, strain CKA2, hits give low values 1.01 | S. cerevisiae deletion strains, locus YOR069W, strain VPS5, hits give low values 1.01 | S. cerevisiae deletion strains, locus YOR070C, strain gyp1, hits give low values 1 | S. cerevisiae deletion strains, locus YOR080W, strain dia2, hits give low values 0.98 | S. cerevisiae deletion strains, locus YOR083W, strain WHI5 (second series), hits give low values 1.02 | S. cerevisiae deletion strains, locus YOR083W, strain WHI5, hits give low values 0.996 | S. cerevisiae deletion strains, locus YOR106W, strain vam3, hits give low values 1 | S. cerevisiae deletion strains, locus YOR136W, strain idh2, hits give low values 0.995 | S. cerevisiae deletion strains, locus YOR144C, strain elg1, hits give low values 0.994 | S. cerevisiae deletion strains, locus YOR184W, strain ser1, hits give low values 0.977 | S. cerevisiae deletion strains, locus YOR231W, strain MKK1, hits give low values 1.01 | S. cerevisiae deletion strains, locus YOR265W, strain rbl2, hits give low values 1.01 | S. cerevisiae deletion strains, locus YOR270C, strain vph1, hits give low values 1.06 | S. cerevisiae deletion strains, locus YOR290C, strain snf2, hits give low values 0.987 | S. cerevisiae deletion strains, locus YOR316C, strain cot1, hits give low values 0.996 | S. cerevisiae deletion strains, locus YPL051W, strain arl3, hits give low values 0.996 | S. cerevisiae deletion strains, locus YPL055C, strain LGE1, hits give low values 0.993 | S. cerevisiae deletion strains, locus YPL078C, strain atp4, hits give low values 1 | S. cerevisiae deletion strains, locus YPL106C, strain sse1, hits give low values 0.955 | S. cerevisiae deletion strains, locus YPL240C, strain hsp82, hits give low values 0.986 | S. cerevisiae deletion strains, locus YPL241C, strain CIN2, hits give low values 1.01 | S. cerevisiae deletion strains, locus YPL256C, strain CLN2, hits give low values 0.996 | S. cerevisiae deletion strains, locus YPR119W, strain clb2, hits give low values 0.991 | S. cerevisiae deletion strains, locus YPR141C, strain kar3, hits give low values 0.98 | S. cerevisiae deletion strains, locus YPR163C, strain tif3, hits give low values 0.999 | S. cerevisiae deletion strains, locus YPR167C, strain met16, hits give low values 0.996 | S. cerevisiae deletion strains, strain wtn01, hits give low values 1 | S. cerevisiae strains, strain wild type, hits give low values 1.01
